From PubChem BioAssay (NCATS)
Results filed as inconclusive are left out. Where a call stands in place of a potency, no number is given. Values without a mark were called inactive. Activity calls are given as the source filed them. The call rests on the fitted dose curve; in most records, active means well fitted curve in the direction sought with a large enough effect; inconclusive means small, poorly fitted or top-dose-only effect, or another doubt; inactive means no such curve, though single readings can be large; an effect the other way counts as inactive or inconclusive.

Legend:
[1] = system: Zika virus NS2B-NS3 protease; test: Primary screen GU AMC qHTS for Zika virus inhibitors (AID 1347154); further: nearly all actives have a fitted effect of over 70% in size; further: potency means the concentration at half of the fitted maximal effect
How it was run: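 Fluorogenic AMC-substrate cleavage by noncovalent NS2B-NS3 protease complex (25 nM, pH 8.0 Tris buffer with Tween 20) followed for 15 minutes at room temperature (~20% conversion). Percent inhibition from ex340/em450 signal change, fitted by 4-parameter Hill equation.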

[2] = Confirmatory screen GU Rhodamine qHTS for Zika virus inhibitors qHTS (AID 1347157); further: potency means the concentration at half of the fitted maximal effect; nearly all actives have a fitted effect of over 70% in size
How it was run: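 A qHTS format was used, with compound concentrations ranging up to 114 microM. Each compound was preincubated with 25 nM NS2B-NS3 protease, and the substrate was then added at 1.5 microM. Curves were fitted with a 4-parameter Hill model.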

[3] = system: Zika virus NS2B-NS3 protease (unlinked complex); test: Primary screen GU Rhodamine qHTS for Zika virus inhibitors: Unlinked NS2B-NS3 protease assay (AID 1347159); further: nearly all actives have a fitted effect of over 60% in size; further: potency means the concentration at half of the fitted maximal effect
How it was run: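 Unlinked NS2B/NS3, 25 nM; Rhod110 peptide, 1.5 microM; compounds, up to 114 microM. Reaction run 15 min at RT in 10 mM Tris-HCl pH 8.0, 0.01% Tween 20; kinetic fluorescence change fitted with a 4-parameter Hill model.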

[4] = system: Zika virus NS2B-NS3 protease (linked construct); test: Primary screen NINDS Rhodamine qHTS for Zika virus inhibitors (AID 1347160); further: nearly all actives have a fitted effect of over 55% in size; further: potency means the concentration at half of the fitted maximal effect
How it was run: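 Single-chain NS2B-NS3 protease, 25 nM, pH 8.0; compounds preincubated 15 min. Activity: Rhodamine110 release from 1.5 microM substrate over 15 min, room temperature, data fitted to 4-parameter Hill.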

[5] = Confirmatory screen NINDS Rhodamine qHTS for Zika virus inhibitors (AID 1347161); further: nearly all actives have a fitted effect of over 60% in size; further: potency means the concentration at half of the fitted maximal effect;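 on activity change, negative = inhibition: purified Zika NS2B-NS3 protease with linked NS2B cofactor domain and Rhodamine110 peptide substrate; series mostly up to about 110 µM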
How it was run: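 Purified NS2B-NS3 protease with the NS2B hydrophilic domain joined by a flexible linker (25 nM) in 10 mM Tris-HCl pH 8.0, 0.01% Tween 20, preincubated 15 min at RT with compound; Rhodamine110 peptide substrate 1.5 µM; fluorescence change over 15 min; 4-parameter Hill fit.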

[6] = Vero cells viability qHTS for Zika virus inhibitors (AID 1347167)
How it was run: (§1)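 Luminescent ATP readout (CellTiter Glo) after 30 min at 37 degrees C gives viability; cells in DMEM + 4% FBS were treated 24 to 48 hours with compound, following overnight attachment.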

[7] = HepG2 cells viability qHTS for Zika virus inhibitors (AID 1347168)
How it was run: as §1

[8] = qHTS to identify inhibitors of the type 1 interferon - major histocompatibility complex class I in skeletal muscle: primary screen against the NCATS Mechanism Interrogation Plate v5.0 (MIPE) Libary (AID 1347411); further: nearly all actives have a fitted effect of over 65% in size; further: potency means the concentration at half of the fitted maximal effect
How it was run: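 HLA-B HiBit myoblasts, dexamethasone-free medium + 4 ng/ml IFN-b, 24 h compound, 11-pt 1:3 from 46 uM final. Readout: Nano-Glo HiBiT lytic luminescence after 10 min lysis, RT.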

[9] = target: Calcium and integrin-binding protein 1 (Homo sapiens) (UniProt Q99828); test: Confirmatory qHTS for Identification of Calcium Integrin Binding Protein 1 (CIB1) Competitor (AID 1508617); further: nearly all actives have a fitted effect of over 65% in size
How it was run: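 Binding competition between test compounds and fluorescent alphaIIb peptide for 1 uM CIB1-GST is monitored by FP at 480/540 nm. Final compound range is up to 114 uM; unlabeled peptide serves as reference competitor.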

Sequence of Calcium and integrin-binding protein 1 (Homo sapiens) (Q99828 whole entry, looked up): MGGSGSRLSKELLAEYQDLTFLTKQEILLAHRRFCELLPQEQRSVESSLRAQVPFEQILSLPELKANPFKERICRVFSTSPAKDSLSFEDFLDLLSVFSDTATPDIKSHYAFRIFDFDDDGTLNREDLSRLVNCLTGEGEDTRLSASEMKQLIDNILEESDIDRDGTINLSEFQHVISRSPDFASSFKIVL

SMILES: CN(C)c1ccccc1CN1CCCN(Cc2ccccc2N(C)C)C1c1ccncc1
- Potency [1]: inactive

SMILES: Cc1nc(C(=O)NCC(=O)O)c(O)c2ccc(Oc3ccccc3)cc12
- Potency [1]: 21.5 µM (active)
- Potency [2]: 44.1 µM (active)
- Potency [3]: 22.4 µM (active)
- Potency [4]: inactive
- Potency [5]: 34.9 µM (active)
- outcome [6]: inactive
- outcome [7]: inactive
- Potency [8]: inactive
- Potency [9]: inactive

SMILES: OC[C@H]1O[C@@H](Oc2ccc(O)cc2)[C@H](O)[C@@H](O)[C@H]1O
- Potency [1]: inactive

SMILES: O=c1[nH]c(=O)n([C@H]2C[C@@H](O)[C@@H](CO)O2)cc1C(F)(F)F
- Potency [1]: inactive

SMILES: CCC(=O)OCC(=O)[C@@]1(OC(=O)CC)[C@@H](C)C[C@@H]2[C@H]3CCC4=CC(=O)C=C[C@]4(C)[C@@]3(F)[C@@H](O)C[C@@]21C
- Potency [1]: inactive

SMILES: Cn1c(=O)c(-c2c(Cl)cccc2Cl)cc2cnc(Nc3cccc(C(=O)O)c3)nc21
- Potency [1]: inactive
- Potency [2]: 11.1 µM (active)
- Potency [3]: 7.94 µM (active)
- Potency [5]: 13.9 µM (active)
- Potency [8]: inactive

SMILES: CCC(=O)N1CCN(c2ccc(-n3c(=O)ccc4cnc5ccc(-c6cnc7ccccc7c6)cc5c43)cc2C(F)(F)F)CC1
- Potency [1]: inactive
- activity change, negative = inhibition [3]: -9.09% [at 19.1 µM]

SMILES: CN(C)c1nc(Cc2ccc(NC(=O)c3ccc(C(F)(F)F)cc3)cc2)nc(N(C)C)c1CC(=O)O
- Potency [1]: inactive
- Potency [3]: inactive

SMILES: CS(=O)(=O)c1ccc(C2=C(c3ccccc3)C(=O)OC2)cc1
- Potency [1]: inactive
- Potency [3]: inactive
- Potency [4]: inactive
- Potency [8]: inactive

SMILES: CN1C(=O)C(Cc2c[nH]c3ccccc23)NC1=S (stereo unspecified)
- Potency [1]: inactive
- Potency [3]: inactive
- Potency [4]: inactive
- Potency [8]: inactive

SMILES: Cc1nc2c([nH]1)CCN(C(=O)c1ccc(NC(=O)c3ccccc3-c3ccccc3)cc1)c1ccccc1-2
- Potency [1]: inactive
- Potency [3]: inactive
- Potency [8]: inactive

SMILES: C[C@@H](N)c1ccc(C(=O)Nc2ccnc3[nH]ccc23)cc1
- Potency [1]: inactive
- Potency [3]: inactive
- Potency [4]: inactive
- Potency [8]: 16.5 µM (active)

SMILES: c1cc(OCCN2CCCCC2)cc(-c2n[nH]c3ccc(-c4ncn[nH]4)cc23)c1
- Potency [1]: 24.1 µM (active)
- Potency [3]: inactive
- Potency [4]: inactive
- Potency [5]: inactive
- outcome [6]: inactive
- outcome [7]: inactive
- Potency [8]: inactive

SMILES: CNC(=O)c1c(-c2ccc(F)cc2)oc2cc(N(CCO)S(C)(=O)=O)c(C3CC3)cc12
- Potency [1]: 27.1 µM (active)
- Potency [3]: inactive
- Potency [4]: inactive
- Potency [8]: inactive

SMILES: CCc1cccc(CC)c1NC(=O)N1Cc2[nH]nc(NC(=O)c3ccc(N4CCN(C)CC4)cc3)c2C1
- Potency [1]: inactive
- Potency [3]: inactive
- Potency [8]: 10.4 µM (active)

SMILES: CCCCn1c(=O)n(Cc2ccccc2F)c(=O)c2[nH]c(Cc3ccc(NC(C)=O)cc3)nc21
- Potency [1]: inactive
- Potency [3]: inactive
- Potency [4]: inactive

SMILES: O=C(Nc1ccc(OC(F)(F)F)cc1)c1sccc1NCc1ccnc2ccccc12
- Potency [1]: inactive
- Potency [3]: inactive
- Potency [4]: inactive
- Potency [8]: inactive

SMILES: CCn1c(-c2nonc2N)nc2cncc(CNC3CCNCC3)c21
- Potency [1]: inactive
- Potency [3]: inactive
- Potency [4]: inactive
- Potency [8]: inactive

SMILES: Cc1cc2c(cc1C1(c3ccc(C(=O)O)cn3)CC1)C(C)(C)CCC2(C)C
- Potency [1]: inactive
- Potency [3]: 10 µM (active)
- Potency [4]: 14.1 µM (active)
- Potency [8]: inactive

SMILES: CCN1CCC(n2cc(CNc3cc(Cl)c4ncc(C#N)c(Nc5ccc(F)c(Cl)c5)c4c3)nn2)CC1
- Potency [1]: inactive
- Potency [3]: inactive
- Potency [4]: inactive

SMILES: Cc1cc(C(C)Nc2ccccc2)c2nc(N3CCOCC3)cc(=O)n2c1 (stereo unspecified)
- Potency [1]: inactive
- Potency [3]: inactive
- Potency [4]: inactive
- Potency [8]: inactive

SMILES: COc1cc2nccc(Oc3ccc(NC(=O)Nc4cc(C)on4)c(Cl)c3)c2cc1OC
- Potency [1]: inactive
- Potency [3]: inactive
- Potency [8]: 13.1 µM (active)

SMILES: NC1(C(=O)N[C@@H](CCO)c2ccc(Cl)cc2)CCN(c2ncnc3[nH]ccc23)CC1
- Potency [1]: inactive
- Potency [3]: inactive
- Potency [4]: inactive

SMILES: CC(C)CNc1ccnc(NCc2csc(-c3ccccc3)n2)n1
- Potency [1]: inactive
- Potency [3]: inactive
- Potency [4]: inactive
- Potency [8]: 16.5 µM (active)

SMILES: Cc1ccc2c(c1)c1c(n2CCc2ccc(C)nc2)CCN(C)C1
- Potency [1]: inactive
- Potency [3]: inactive
- Potency [4]: inactive

SMILES: O=C(O)CCNc1cc(N2CCc3ccccc3CC2)nc(-c2ccccn2)n1
- Potency [1]: inactive
- Potency [3]: inactive
- activity change, negative = inhibition [4]: -4.33% [at 10.7 µM]
- Potency [8]: inactive

SMILES: CC(C)(OCc1nn(Cc2ccccc2)c2ccccc12)C(=O)O
- Potency [1]: inactive
- Potency [3]: inactive
- Potency [4]: inactive
- Potency [8]: inactive

SMILES: CCCCC(F)(F)[C@@]1(O)CC[C@H]2[C@H](CC(=O)[C@@H]2CCCCCCC(=O)O)O1
- Potency [1]: inactive
- Potency [3]: inactive
- Potency [8]: inactive

SMILES: Cc1ccccc1C(C(=O)NC1CCCCC1)N(C(=O)CNc1ccc(C#N)cc1)c1cccc(F)c1 (stereo unspecified)
- Potency [1]: inactive
- Potency [3]: inactive
- Potency [8]: inactive

SMILES: COc1nccc(-c2c(-c3ccc(F)cc3)ncn2C2CCNCC2)n1
- Potency [1]: inactive
- Potency [3]: inactive
- Potency [4]: inactive
- Potency [8]: inactive

SMILES: COc1nc(C)cnc1NS(=O)(=O)c1cccnc1-c1ccc(-c2nnco2)cc1
- Potency [1]: inactive
- Potency [3]: inactive
- Potency [4]: inactive
- Potency [8]: inactive

SMILES: CC(C)(O)CC(=O)NCCn1ccc2ncnc(Nc3ccc(Oc4cccc(C(F)(F)F)c4)c(Cl)c3)c21
- Potency [1]: inactive
- Potency [3]: inactive
- Potency [4]: inactive
